High-throughput results (PubChem)
TbPYK inhibitor = blocks Trypanosoma brucei pyruvate kinase. Q57TT1. TbPYK enzyme, Kinase-Glo Plus ATP luminescence, 45 min. Potency, µM (highest dose often 76.8 µM), for the others: top-dose activity, negative = inhibition, most hits filed as inhibitors. 410,000 tested, 0.12% active. AID 624173; also: nearly all actives have a fitted effect of over 50% in size
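ADP (130 uM final) triggers the TbPYK reaction after compound addition; incubation is 45 min at room temperature. Kinase-Glo Plus is then added and luminescence imaged. Normalized data are fitted to concentration-effect curves.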
FMDV inh = foot and mouth disease virus antiviral activity; FMDV antiviral cell-based qHTS; Potency, µM (highest dose often 57.9 µM), for the others: top-dose activity change, negative = inhibition, hits mostly inhibitors; 410,000 tested, 1.2% active; calls by dose curve; tested in HEK293T cells; also: read-out not given here; nearly all actives have a fitted effect of over 45% in size
Sm TGR block = S. mansoni TGR enzyme inhibition. Q962Y6. purified TGR, DTNB reduction, TNB absorbance 405 nm. Potency, µM (highest dose often 114 µM), without a hit: at the highest dose activity change, negative = inhibition, actives largely listed as inhibitors. 360,000 tested, 3% active; also: nearly all actives have a fitted effect of over 60% in size
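Kinetic colorimetric format: TGR-catalysed, NADPH-driven DTNB reduction monitored via TNB absorbance. Enzyme dispensed at 20 nM; compound exposure 15 min at room temperature before reaction start.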
RE007 growth inh = less growth of the S. pombe RE007 Vpr strain; Potency, µM (top dose mostly 92.2 µM), for inactives: at the top dose activity change, negative = less growth, usual class: inhibitors; 360,000 tested, 0.21% active; AID 651644; S. pombe RE007 Vpr strain, BacTiter-Glo ATP luminescence, 24 h; active = well fitted falling curve with a large enough effect; inconclusive = small, poorly fitted or top-dose-only effect; inactive = no such curve, though single readings can be large or run the other way; also: nearly all actives have a fitted effect of over 50% in size
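Fission yeast RE007 carrying one integrated HIV-1 vpr copy, seeded at OD 0.01 in PMG+AL medium with 23 nL pinned compound. Grown 24 h at 30 degrees; viability read by BacTiter-Glo luminescence after 5 min.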
Active calls of the source: *; [ ] = remark or other dose. Most compounds without a hit are left out; they make up all but 3.7% or so of the library. Unless noted, calls follow the shape of the dose curve; as a rule, active = well fitted curve in the direction sought with a large enough effect; inconclusive = small, poorly fitted or top-dose-only effect, or another doubt; inactive = no such curve, though single readings can be large; an effect the other way counts as inactive or inconclusive. % is scaled to controls: 0 for no effect and ±100 for the full control effect; potency is read from the fitted curve at half-maximal effect.

What do the screens show for `O=C(CC1SC(N2CCOCC2)=NC1=O)Nc1ccccc1Cl` (stereo not drawn)?
TbPYK inhibitor: 6%; FMDV inh: -18%; Sm TGR block: 45µM*; RE007 growth inh: -4%

How did COc1ccccc1-n1cc(C(=O)NCCN2Cc3ccccc3OC(c3ccsc3)C2)cn1 (stereo not drawn) do in these assays?
FMDV inh: -9%

What do the screens show for `Cn1cc(C(N)=O)c2ccccc21`?
TbPYK inhibitor: -7%; FMDV inh: -7%; Sm TGR block: 3%; RE007 growth inh: -1%

How did COc1ccc(C(=O)Nc2ccc(Nc3ccccc3)cc2)cc1[N+](=O)[O-] do in these assays?
TbPYK inhibitor: 2%; FMDV inh: 35µM*; Sm TGR block: -19%; RE007 growth inh: -23%

What do the screens show for `CCOc1ccc(N(CC(=O)NC2CCCCC2)C(=O)CSc2nnc(COc3ccccc3)o2)cc1`?
TbPYK inhibitor: 0%; FMDV inh: -18%; Sm TGR block: -13%; RE007 growth inh: -15%

What do the screens show for `O=C(CSc1cccc[n+]1[O-])N1CCCCCC1`?
TbPYK inhibitor: -4%; FMDV inh: -4%; Sm TGR block: -5%; RE007 growth inh: 9%

What do the screens show for `Cc1occc1C(=O)NCCCCc1ccccc1`?
TbPYK inhibitor: -14%; FMDV inh: 13%; Sm TGR block: 20µM*; RE007 growth inh: inconclusive

What do the screens show for `CCOc1ccc(NC(=O)c2c(NCc3cccnc3)sc3c2CCC(C)C3)cc1` (stereo not drawn)?
TbPYK inhibitor: 14µM*; FMDV inh: 36%; Sm TGR block: -34%

What do the screens show for `CCCCNC(=O)c1cccc(NC(=O)c2nsc3ccccc23)c1`?
TbPYK inhibitor: -14%; FMDV inh: 25%; Sm TGR block: 7%

Results for Cc1ccc(C)c(NC(=O)CSc2nnc(-c3cc4occc4n3C)n2-c2ccccc2C)c1 ?
TbPYK inhibitor: -3%; FMDV inh: -11%; Sm TGR block: 4%

Results for CC(=O)c1ccc(-n2nncc2C(C)(C)C)cc1 ?
TbPYK inhibitor: 4%; Sm TGR block: 0%; RE007 growth inh: 49%

Results for O=C(Nc1nc(-c2ccco2)c(-c2ccco2)s1)c1c(F)cccc1Cl ?
TbPYK inhibitor: -4%; FMDV inh: -24%; Sm TGR block: 22µM*; RE007 growth inh: -9%

Results for COc1ccc2nc(C)cc(SCC(=O)NNC(=O)COc3ccccc3)c2c1 ?
TbPYK inhibitor: 5%; FMDV inh: -12%; Sm TGR block: -22%; RE007 growth inh: 2%

What do the screens show for `COc1cccc(C2C(C(=O)c3cc4ccccc4o3)=C(O)C(=O)N2CCN2CCOCC2)c1` (stereo not drawn)?
TbPYK inhibitor: 1%; FMDV inh: 15%; Sm TGR block: 40µM*; RE007 growth inh: -8%

What do the screens show for `CCOC(=O)c1c(-c2ccc(C)o2)csc1NC(=O)CSc1ncn[nH]1`?
TbPYK inhibitor: inconclusive; FMDV inh: -16%; Sm TGR block: 20µM*; RE007 growth inh: 9%

What do the screens show for `COc1ccc(CCNC(=O)c2ccc(Cl)c(S(=O)(=O)N(C)c3ccccc3)c2)cc1`?
TbPYK inhibitor: -4%; FMDV inh: 28µM*; Sm TGR block: -3%; RE007 growth inh: 10%

What do the screens show for `CCOC(=O)N1CCc2c(sc3c2C(=O)NC(c2cc(OC)c(OC)c(OC)c2)N3)C1` (stereo not drawn)?
TbPYK inhibitor: 3%; FMDV inh: -23%; Sm TGR block: 0%

What do the screens show for `Cc1ccccc1C(=O)NC(C)c1nnc2n1CCN(Cc1ccccc1F)CC2` (stereo not drawn)?
FMDV inh: -11%

What do the screens show for `CSc1cccc(Nc2cc(C(=O)NCCCN(C)c3ccccc3)c3ccccc3n2)c1`?
TbPYK inhibitor: 7%; FMDV inh: -21%; Sm TGR block: 6%

Results for Cc1cccn2c(=O)c(/C=C(\C#N)c3nc4ccccc4n3C)c(Oc3ccc(Br)cc3)nc12 ?
TbPYK inhibitor: -3%; FMDV inh: -20%; Sm TGR block: -4%

How did Cc1ccc(C)c(CSc2cn(CC(=O)N3CCCC3)c3ccccc23)c1 do in these assays?
TbPYK inhibitor: -5%; FMDV inh: 10%; Sm TGR block: 8%

Results for COc1ccccc1CNC(=O)C1(c2cccs2)CCOCC1 ?
TbPYK inhibitor: -3%; FMDV inh: -16%; Sm TGR block: 4%

What do the screens show for `O=C(NC(=S)NCCN1CCOCC1)c1ccc(F)cc1`?
TbPYK inhibitor: 13%; FMDV inh: 21%; Sm TGR block: 5%; RE007 growth inh: -22%

What do the screens show for `O=[N+]([O-])c1ccc(N2CCOCC2)cc1O`?
TbPYK inhibitor: 5%; FMDV inh: 5%; Sm TGR block: -1%; RE007 growth inh: 3%

How did COc1ccc(N(CC(=O)NCCSCc2ccco2)S(=O)(=O)c2ccc(C)cc2)cc1 do in these assays?
TbPYK inhibitor: 3%; FMDV inh: 40%; Sm TGR block: 28µM*; RE007 growth inh: 9%

What do the screens show for `Cc1occc1C(=O)Nc1cccc(C(=O)O)c1`?
TbPYK inhibitor: -8%; FMDV inh: -10%; Sm TGR block: 1%; RE007 growth inh: 9%

Results for COC(=O)c1c(NC(=O)/C=C/C(=O)O)sc(C)c1-c1ccc(C)cc1 ?
TbPYK inhibitor: -4%; FMDV inh: 0%; RE007 growth inh: inconclusive

What do the screens show for `CC(C)n1c(SCC(=O)NCc2ccco2)nnc1C1CC1`?
TbPYK inhibitor: 1%; FMDV inh: -17%; Sm TGR block: 18µM*; RE007 growth inh: 0%

What do the screens show for `OC(C#CCN1CCOCC1)(c1ccccc1)C1CC1` (stereo not drawn)?
TbPYK inhibitor: -1%; FMDV inh: 14%; Sm TGR block: 50µM*; RE007 growth inh: -6%

How did O=C(Nn1c(O)c(C=C2N=c3ccccc3=N2)sc1=S)c1ccccc1Cl do in these assays?
TbPYK inhibitor: 2%; FMDV inh: -10%; Sm TGR block: -13%; RE007 growth inh: -8%

How did CC(C)(C)c1nn2cnnc2n(/N=C/c2cccc3ccccc23)c1=O do in these assays?
TbPYK inhibitor: -8%; FMDV inh: 28µM*; Sm TGR block: 4%; RE007 growth inh: -2%

Results for COc1ccc2nc(N3C(=O)C(O)=C(C(=O)c4ccco4)C3c3ccccc3OC)sc2c1 (stereo not drawn) ?
TbPYK inhibitor: -13%; FMDV inh: -2%; Sm TGR block: -21%; RE007 growth inh: 0%

Results for COCCn1c(C)cc(O)c(C(c2ccccc2Cl)N2CCN(c3ccccc3)CC2)c1=O (stereo not drawn) ?
TbPYK inhibitor: -5%; FMDV inh: -18%; Sm TGR block: 3.2µM*

What do the screens show for `Cn1c(=O)c(C(=O)NNC(=O)c2ccc(Br)cc2)c(O)c2ccccc21`?
TbPYK inhibitor: 0%; FMDV inh: -27%; Sm TGR block: -21%; RE007 growth inh: 28µM*

How did Cc1ccccc1-c1nc(CS(=O)(=O)CC(=O)NC2CCCCC2C)c(C)o1 (stereo not drawn) do in these assays?
TbPYK inhibitor: -1%; FMDV inh: -2%; Sm TGR block: inconclusive; RE007 growth inh: 1%

How did O=C(OCn1ncc(Br)c(Br)c1=O)c1ccccc1Cl do in these assays?
TbPYK inhibitor: -25%; FMDV inh: 14µM*; Sm TGR block: 1.3µM*; RE007 growth inh: 6.3µM*

Results for OC(CCN1CCCCC1)(c1ccccc1)c1ccccc1 ?
TbPYK inhibitor: -4%; FMDV inh: -17%; Sm TGR block: 1%; RE007 growth inh: -7%[18.4 µM]

What do the screens show for `COc1ccc(N=C2S/C(=C\c3ccc(N4CCOCC4)o3)C(=O)N2CCc2c[nH]c3ccccc23)cc1`?
Sm TGR block: 13µM*
